Source: PubChem BioAssay (NCI)
This is part of a sample that, as a whole, favours compounds with a hit. Of some 79,000 tested, about 15% had one in any assay. A number with no mark means an inactive call. Rule as the data show it: active = growth inhibition above about 70%; inactive = the rest.

Assay: NCI Yeast Anticancer Drug Screen. Data for the cln2 rad14 strain (AID 165);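 also: 0% = growth equal to vehicle treated cultures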
Settings: S. cerevisiae cln2 rad14 strain, at 50.0 µM, active compounds read high
Procedure, shortened: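 Growth inhibition, relative to vehicle-treated controls, is the read-out. The test organism is a yeast strain with defined genetic alterations, cln2 rad14.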
For `CC(C)=NNc1ccc([N+](=O)[O-])cc1[N+](=O)[O-]`, the growth inhibition was 25.4%.
Compound `CC1(C)Nc2cccc3c(N=Nc4ccc(N=Nc5ccccc5)c5ccccc45)ccc(c23)N1` has a growth inhibition of -2.2%.
For `Nc1nc2c(c(-c3nc(N)nc4c3CCc3ccccc3-4)n1)CCc1ccccc1-2`, the growth inhibition was 3.05%.
For `C#C[C@H]1CCCCCC1O` (some centres not stated), the growth inhibition was 14.4%.
`O=C(O)CCC(NC(=O)OCc1ccccc1)C(=O)O` (configuration not stated) showed a growth inhibition of 9.55%.
Work on `CCOC(=O)C(=O)C=P(c1ccccc1)(c1ccccc1)c1ccccc1` yielded a growth inhibition of -8.9%.
Compound `N#CCc1ccc([N+](=O)[O-])cc1` has a growth inhibition of -2.1%.
`Cc1cc2nc(CC(=O)c3ccccc3)c(=O)[nH]c2cc1C` gave a growth inhibition of 9.4%.
Compound `Oc1ccccc1O` has a growth inhibition of -11.7%.
Compound `CC(=O)Nc1c(C)cc(C)cc1C` has a growth inhibition of -11.8%.
With `N#Cc1ccc(OC(=O)Nc2ccc(Cl)c(Cl)c2)cc1` the growth inhibition was 8.35%.
`CC(C)C(C#N)(C(C)C)C(C)C` showed a growth inhibition of -29.6%.
Work on `CN(C)/N=C/c1ccccc1O` yielded a growth inhibition of -6.85%.
Compound `COc1cc([C@@H]2c3cc4c(cc3[C@H](O)[C@H]3COC(=O)[C@H]23)OCO4)cc(OC)c1OC` has a growth inhibition of 5.1%.
For `Cc1ccc(/C(C#N)=C/c2ccc3c(c2)OCO3)cc1`, the growth inhibition was -14.3%.
In the case of `COC(=O)/C=C/C(=O)NC(N)=O`, the growth inhibition is reported as 9.95%.
With `COc1cc2c(cc1O)CC[C@@H]1C2CC[C@@]2(C)C1CC[C@@H]2O` (some centres not stated) the growth inhibition was -26.6%.
For `COc1ccc2c(c1)CCc1c-2n[nH]c1-c1[nH]nc2c1CCc1cc(OC)ccc1-2`, the growth inhibition was -5.55%.
`C/C(=N/NC(N)=O)c1ccco1` showed a growth inhibition of -2%.
In the case of `c1cc2cccc3c4cccc5cccc(c(c1)c23)c54`, the growth inhibition is reported as 10.8%.
In the case of `S=C(Nc1ccccc1)N1CCCCC1`, the growth inhibition is reported as -39.3%.
`COc1ccc(C)cc1OC` gave a growth inhibition of 0.6%.
In the case of `CCN(CC)C(=O)/C=C(/C)c1ccccc1`, the growth inhibition is reported as -6.95%.
`O=C(N/N=C/c1ccccc1O)Nc1nn[nH]n1` gave a growth inhibition of -7.8%.
Work on `CSC(=N\N=C\c1ccc(N(C)C)cc1)/N=C/N(C)C` yielded a growth inhibition of 7.65%.
`CC(=O)Nc1ccc(NC(C)=O)c2c1C(=O)c1ccccc1C2=O` showed a growth inhibition of 2.15%.
Compound `O=C(Nc1ccccc1C(=O)NCC1CC1)c1cccs1` has a growth inhibition of 5.35%.
`O=C(Cc1nc2ccc([N+](=O)[O-])cc2nc1CC(=O)c1cccnc1)c1cccnc1` showed a growth inhibition of 15.2%.
Compound `CSc1[nH]c(=O)ncc1F` has a growth inhibition of -4.15%.
For `O=c1[nH]n(-c2ccccc2)c(=O)cc1Cl`, the growth inhibition was -0.3%.
For `COc1ccc(-c2cc(-c3cc(-c4ccc(OC)cc4)nc(N)n3)nc(N)n2)cc1`, the growth inhibition was -2.65%.
Work on `NC(=O)c1ccc(N=C(N)N=C(N)N)cc1` yielded a growth inhibition of -36.2%.
For `OCCN1CCOCC1`, the growth inhibition was 24.9%.
Work on `CC(=O)OCC1CCCO1` (configuration not stated) yielded a growth inhibition of -44.1%.
With `CCCCNC(=O)C(=O)NCCCC` the growth inhibition was 28.6%.
`CCOC(=O)/C(C#N)=C/c1cccc(C)c1` gave a growth inhibition of 13.3%.
`O=C(O)CNC(=O)c1ccccc1` gave a growth inhibition of -50.1%.
With `c1ccc(CN2COc3c(ccc4c3OCN(Cc3ccccc3)C4)C2)cc1` the growth inhibition was -22.7%.

Assay: NCI Yeast Anticancer Drug Screen. Data for the bub3 strain (AID 167)
Settings: S. cerevisiae bub3 mutant strain, at 50.0 µM, active compounds read high
Procedure, shortened: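 Inhibition values come from growth of compound-treated mutant yeast normalised to vehicle-treated controls.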
Work on `CC(C)=NNc1ccc([N+](=O)[O-])cc1[N+](=O)[O-]` yielded a growth inhibition of -5.75%.
With `CC1(C)Nc2cccc3c(N=Nc4ccc(N=Nc5ccccc5)c5ccccc45)ccc(c23)N1` the growth inhibition was -5.2%.
With `Nc1nc2c(c(-c3nc(N)nc4c3CCc3ccccc3-4)n1)CCc1ccccc1-2` the growth inhibition was -20.5%.
In the case of `C#C[C@H]1CCCCCC1O` (some centres not stated), the growth inhibition is reported as -6.75%.
`O=C(O)CCC(NC(=O)OCc1ccccc1)C(=O)O` (configuration not stated) showed a growth inhibition of -21.2%.
For `CCOC(=O)C(=O)C=P(c1ccccc1)(c1ccccc1)c1ccccc1`, the growth inhibition was -40.9%.
With `N#CCc1ccc([N+](=O)[O-])cc1` the growth inhibition was 15.2%.
In the case of `Cc1cc2nc(CC(=O)c3ccccc3)c(=O)[nH]c2cc1C`, the growth inhibition is reported as -15.7%.
Work on `CC(=O)Nc1c(C)cc(C)cc1C` yielded a growth inhibition of 9.45%.
In the case of `N#Cc1ccc(OC(=O)Nc2ccc(Cl)c(Cl)c2)cc1`, the growth inhibition is reported as 9.95%.
With `CN(C)/N=C/c1ccccc1O` the growth inhibition was -21.6%.
For `COc1cc([C@@H]2c3cc4c(cc3[C@H](O)[C@H]3COC(=O)[C@H]23)OCO4)cc(OC)c1OC`, the growth inhibition was 3.6%.
Work on `Cc1ccc(/C(C#N)=C/c2ccc3c(c2)OCO3)cc1` yielded a growth inhibition of 47.8%.
Work on `COC(=O)/C=C/C(=O)NC(N)=O` yielded a growth inhibition of -17.2%.
`COc1cc2c(cc1O)CC[C@@H]1C2CC[C@@]2(C)C1CC[C@@H]2O` (some centres not stated) gave a growth inhibition of -13.8%.
Work on `COc1ccc2c(c1)CCc1c-2n[nH]c1-c1[nH]nc2c1CCc1cc(OC)ccc1-2` yielded a growth inhibition of -16.1%.
For `C/C(=N/NC(N)=O)c1ccco1`, the growth inhibition was 1.95%.
With `c1cc2cccc3c4cccc5cccc(c(c1)c23)c54` the growth inhibition was -4.15%.
`S=C(Nc1ccccc1)N1CCCCC1` showed a growth inhibition of 2.4%.
`COc1ccc(C)cc1OC` gave a growth inhibition of -8.2%.
Work on `CCN(CC)C(=O)/C=C(/C)c1ccccc1` yielded a growth inhibition of 4.25%.
In the case of `CSC(=N\N=C\c1ccc(N(C)C)cc1)/N=C/N(C)C`, the growth inhibition is reported as 18.6%.
With `CC(=O)Nc1ccc(NC(C)=O)c2c1C(=O)c1ccccc1C2=O` the growth inhibition was -19.3%.
Work on `O=C(Nc1ccccc1C(=O)NCC1CC1)c1cccs1` yielded a growth inhibition of 5.9%.
In the case of `O=C(Cc1nc2ccc([N+](=O)[O-])cc2nc1CC(=O)c1cccnc1)c1cccnc1`, the growth inhibition is reported as -3.85%.
`CSc1[nH]c(=O)ncc1F` showed a growth inhibition of -2.3%.
`COc1ccc(-c2cc(-c3cc(-c4ccc(OC)cc4)nc(N)n3)nc(N)n2)cc1` gave a growth inhibition of -2.65%.
Work on `NC(=O)c1ccc(N=C(N)N=C(N)N)cc1` yielded a growth inhibition of -11.8%.
For `OCCN1CCOCC1`, the growth inhibition was 7%.
`CC(=O)OCC1CCCO1` (configuration not stated) gave a growth inhibition of 19.6%.
Work on `CCCCNC(=O)C(=O)NCCCC` yielded a growth inhibition of 7%.
With `CCOC(=O)/C(C#N)=C/c1cccc(C)c1` the growth inhibition was 23.2%.
For `O=C(O)CNC(=O)c1ccccc1`, the growth inhibition was -25%.
For `c1ccc(CN2COc3c(ccc4c3OCN(Cc3ccccc3)C4)C2)cc1`, the growth inhibition was 9.7%.
